How the values were obtained:
[1] = target: Sphingosine kinase 1 (Homo sapiens) (UniProt Q9NYA1); details: at 1 µM;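 note: mean SPHK1 inhibition value reported from the GSK PKIS kinase panel screen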
[2] = target: T1, Sphingosine kinase 2 (Homo sapiens) (UniProt Q9NRA0); details: at 0.1 µM
T1 sequence (whole entry): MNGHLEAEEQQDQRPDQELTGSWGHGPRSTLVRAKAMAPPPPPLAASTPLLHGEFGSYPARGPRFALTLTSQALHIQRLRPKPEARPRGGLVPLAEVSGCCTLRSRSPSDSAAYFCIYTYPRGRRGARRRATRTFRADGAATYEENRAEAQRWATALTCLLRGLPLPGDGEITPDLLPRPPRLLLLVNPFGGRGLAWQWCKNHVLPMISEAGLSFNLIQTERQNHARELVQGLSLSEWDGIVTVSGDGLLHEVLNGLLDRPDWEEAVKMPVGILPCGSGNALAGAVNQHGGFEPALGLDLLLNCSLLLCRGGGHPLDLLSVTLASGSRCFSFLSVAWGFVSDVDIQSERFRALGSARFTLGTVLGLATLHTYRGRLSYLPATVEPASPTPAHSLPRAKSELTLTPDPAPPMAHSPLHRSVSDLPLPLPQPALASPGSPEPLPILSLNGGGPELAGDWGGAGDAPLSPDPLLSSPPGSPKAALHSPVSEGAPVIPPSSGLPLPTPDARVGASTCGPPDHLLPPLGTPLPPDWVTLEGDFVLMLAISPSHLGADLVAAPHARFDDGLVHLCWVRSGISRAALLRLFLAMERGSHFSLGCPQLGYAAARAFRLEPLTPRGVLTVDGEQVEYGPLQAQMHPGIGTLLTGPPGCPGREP

[3] = target: T1, Sphingosine kinase 2 (Homo sapiens); details: at 1 µM
[4] = target: Casein kinase II subunit alpha (Homo sapiens) (UniProt P68400); details: at 0.1 µM
[5] = target: Casein kinase II subunit alpha (Homo sapiens) (UniProt P68400); details: at 1 µM
[6] = target: T2, Inhibitor of nuclear factor kappa-B kinase subunit alpha (Homo sapiens) (UniProt O15111); details: at 0.1 µM
T2 sequence (whole entry): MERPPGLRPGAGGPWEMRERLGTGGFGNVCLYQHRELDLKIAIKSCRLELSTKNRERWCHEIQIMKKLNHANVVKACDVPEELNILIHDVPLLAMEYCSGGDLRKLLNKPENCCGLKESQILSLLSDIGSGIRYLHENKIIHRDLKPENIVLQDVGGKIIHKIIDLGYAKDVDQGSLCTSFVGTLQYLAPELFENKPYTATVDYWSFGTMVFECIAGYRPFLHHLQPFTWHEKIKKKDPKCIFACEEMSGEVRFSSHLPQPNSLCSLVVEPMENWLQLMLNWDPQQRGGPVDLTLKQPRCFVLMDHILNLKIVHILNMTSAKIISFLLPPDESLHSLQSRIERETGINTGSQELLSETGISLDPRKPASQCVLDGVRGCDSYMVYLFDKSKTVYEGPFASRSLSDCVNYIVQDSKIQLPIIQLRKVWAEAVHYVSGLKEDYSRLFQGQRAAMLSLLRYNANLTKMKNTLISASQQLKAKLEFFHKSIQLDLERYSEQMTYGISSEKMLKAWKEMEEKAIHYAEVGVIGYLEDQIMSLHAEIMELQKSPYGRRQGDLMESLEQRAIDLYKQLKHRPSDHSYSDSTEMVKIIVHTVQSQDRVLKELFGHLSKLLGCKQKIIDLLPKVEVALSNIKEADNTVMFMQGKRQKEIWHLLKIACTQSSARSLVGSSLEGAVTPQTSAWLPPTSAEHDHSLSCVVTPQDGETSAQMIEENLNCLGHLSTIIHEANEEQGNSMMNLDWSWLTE

[7] = target: T2, Inhibitor of nuclear factor kappa-B kinase subunit alpha (Homo sapiens); details: at 1 µM
[8] = target: T3, Inhibitor of nuclear factor kappa-B kinase subunit beta (Homo sapiens) (UniProt O14920); details: at 0.1 µM
T3 sequence (whole entry): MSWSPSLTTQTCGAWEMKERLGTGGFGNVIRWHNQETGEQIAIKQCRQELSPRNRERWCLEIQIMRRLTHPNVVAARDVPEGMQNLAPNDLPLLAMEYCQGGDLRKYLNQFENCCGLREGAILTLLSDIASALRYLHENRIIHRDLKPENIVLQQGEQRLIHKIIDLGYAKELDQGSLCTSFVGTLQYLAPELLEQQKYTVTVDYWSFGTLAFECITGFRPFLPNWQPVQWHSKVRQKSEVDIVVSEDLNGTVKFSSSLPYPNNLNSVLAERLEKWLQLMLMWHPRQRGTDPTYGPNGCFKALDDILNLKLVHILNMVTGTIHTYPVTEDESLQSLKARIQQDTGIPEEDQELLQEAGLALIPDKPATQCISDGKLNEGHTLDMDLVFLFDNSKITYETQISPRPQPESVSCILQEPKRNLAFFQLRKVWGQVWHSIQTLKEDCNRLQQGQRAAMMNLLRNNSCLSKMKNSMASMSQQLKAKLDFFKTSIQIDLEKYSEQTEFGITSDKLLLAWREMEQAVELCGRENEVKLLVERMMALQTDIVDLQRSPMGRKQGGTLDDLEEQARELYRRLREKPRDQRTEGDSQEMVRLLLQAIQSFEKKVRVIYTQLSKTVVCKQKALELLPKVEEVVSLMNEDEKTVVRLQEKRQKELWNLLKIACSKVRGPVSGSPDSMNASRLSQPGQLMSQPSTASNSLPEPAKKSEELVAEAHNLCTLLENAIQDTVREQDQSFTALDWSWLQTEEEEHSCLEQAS

[9] = target: T3, Inhibitor of nuclear factor kappa-B kinase subunit beta (Homo sapiens); details: at 1 µM
[10] = target: T4, Inhibitor of nuclear factor kappa-B kinase subunit epsilon (Homo sapiens) (UniProt Q14164); details: at 0.1 µM
T4 sequence (whole entry): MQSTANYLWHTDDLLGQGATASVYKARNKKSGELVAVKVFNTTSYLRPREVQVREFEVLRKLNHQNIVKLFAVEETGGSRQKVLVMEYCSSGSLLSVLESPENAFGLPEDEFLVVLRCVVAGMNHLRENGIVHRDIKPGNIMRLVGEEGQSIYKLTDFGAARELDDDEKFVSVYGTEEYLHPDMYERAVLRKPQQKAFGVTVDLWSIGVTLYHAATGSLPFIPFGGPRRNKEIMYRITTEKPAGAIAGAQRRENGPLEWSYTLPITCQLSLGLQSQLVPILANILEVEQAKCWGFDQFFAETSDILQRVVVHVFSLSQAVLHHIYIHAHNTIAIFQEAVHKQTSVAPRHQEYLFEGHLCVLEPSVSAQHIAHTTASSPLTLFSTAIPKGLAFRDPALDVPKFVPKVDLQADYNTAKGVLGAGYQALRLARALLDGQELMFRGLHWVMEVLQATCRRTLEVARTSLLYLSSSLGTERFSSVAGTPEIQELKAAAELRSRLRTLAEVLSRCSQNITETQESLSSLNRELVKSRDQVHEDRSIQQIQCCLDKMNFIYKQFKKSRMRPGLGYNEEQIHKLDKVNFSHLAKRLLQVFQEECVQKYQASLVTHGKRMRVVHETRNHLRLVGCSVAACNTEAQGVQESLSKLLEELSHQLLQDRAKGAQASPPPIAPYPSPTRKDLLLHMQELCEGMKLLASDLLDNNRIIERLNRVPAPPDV

[11] = target: T4, Inhibitor of nuclear factor kappa-B kinase subunit epsilon (Homo sapiens); details: at 1 µM
[12] = target: T5, Serine/threonine-protein kinase Nek1 (Homo sapiens) (UniProt Q96PY6); details: at 0.1 µM
T5 sequence (whole entry): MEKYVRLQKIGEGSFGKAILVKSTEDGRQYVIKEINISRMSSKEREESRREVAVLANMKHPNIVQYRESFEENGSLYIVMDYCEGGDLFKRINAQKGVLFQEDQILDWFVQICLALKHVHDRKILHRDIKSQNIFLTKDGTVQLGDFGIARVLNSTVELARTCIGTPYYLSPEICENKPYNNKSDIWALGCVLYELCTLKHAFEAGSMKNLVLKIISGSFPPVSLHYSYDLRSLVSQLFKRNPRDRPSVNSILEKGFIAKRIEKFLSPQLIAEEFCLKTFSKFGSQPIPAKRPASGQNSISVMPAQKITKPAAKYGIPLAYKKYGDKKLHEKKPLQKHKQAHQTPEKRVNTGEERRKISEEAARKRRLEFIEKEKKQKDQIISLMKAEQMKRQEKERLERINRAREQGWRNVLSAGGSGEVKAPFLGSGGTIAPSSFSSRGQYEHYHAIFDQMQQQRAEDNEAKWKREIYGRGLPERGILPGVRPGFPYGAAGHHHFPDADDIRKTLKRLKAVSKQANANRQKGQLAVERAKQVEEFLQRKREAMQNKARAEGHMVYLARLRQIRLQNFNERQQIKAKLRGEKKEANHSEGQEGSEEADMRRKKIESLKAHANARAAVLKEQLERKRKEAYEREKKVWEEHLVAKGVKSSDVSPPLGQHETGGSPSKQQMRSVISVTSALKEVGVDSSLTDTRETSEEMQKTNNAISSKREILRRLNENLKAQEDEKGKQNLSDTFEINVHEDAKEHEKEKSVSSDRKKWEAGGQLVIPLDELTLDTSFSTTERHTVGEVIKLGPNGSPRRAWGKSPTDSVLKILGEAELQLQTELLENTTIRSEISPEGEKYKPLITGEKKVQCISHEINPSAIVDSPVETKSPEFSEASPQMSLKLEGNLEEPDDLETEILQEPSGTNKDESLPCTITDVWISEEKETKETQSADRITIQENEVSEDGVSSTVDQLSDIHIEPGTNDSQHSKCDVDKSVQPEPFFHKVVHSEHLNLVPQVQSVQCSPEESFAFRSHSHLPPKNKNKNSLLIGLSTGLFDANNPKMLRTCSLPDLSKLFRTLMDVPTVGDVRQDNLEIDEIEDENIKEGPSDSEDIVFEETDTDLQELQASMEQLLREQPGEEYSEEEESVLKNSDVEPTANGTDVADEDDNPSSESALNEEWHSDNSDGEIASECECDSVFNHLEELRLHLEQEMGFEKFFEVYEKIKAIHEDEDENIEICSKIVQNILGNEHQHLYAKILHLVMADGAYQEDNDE

[13] = target: T5, Serine/threonine-protein kinase Nek1 (Homo sapiens); details: at 1 µM
[14] = target: T6, Serine/threonine-protein kinase Nek2 (Homo sapiens) (UniProt P51955); details: at 0.1 µM
T6 sequence (whole entry): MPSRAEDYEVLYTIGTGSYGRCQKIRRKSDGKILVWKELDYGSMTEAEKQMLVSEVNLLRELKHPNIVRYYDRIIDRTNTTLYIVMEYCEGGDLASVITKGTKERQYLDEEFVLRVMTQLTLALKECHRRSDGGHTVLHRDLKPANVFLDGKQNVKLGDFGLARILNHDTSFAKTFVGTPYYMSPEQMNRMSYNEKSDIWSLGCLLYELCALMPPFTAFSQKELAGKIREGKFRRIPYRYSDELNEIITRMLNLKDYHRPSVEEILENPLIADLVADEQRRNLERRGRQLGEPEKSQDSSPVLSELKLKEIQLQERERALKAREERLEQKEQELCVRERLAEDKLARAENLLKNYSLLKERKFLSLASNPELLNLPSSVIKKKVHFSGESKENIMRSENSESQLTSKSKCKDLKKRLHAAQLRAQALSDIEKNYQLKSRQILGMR

[15] = target: T6, Serine/threonine-protein kinase Nek2 (Homo sapiens); details: at 1 µM
[16] = target: Serine/threonine-protein kinase Nek6 (Homo sapiens) (UniProt Q9HC98); details: at 0.1 µM
[17] = target: Serine/threonine-protein kinase Nek6 (Homo sapiens) (UniProt Q9HC98); details: at 1 µM
[18] = target: Serine/threonine-protein kinase Nek7 (Homo sapiens) (UniProt Q8TDX7); details: at 0.1 µM
[19] = target: Serine/threonine-protein kinase Nek7 (Homo sapiens) (UniProt Q8TDX7); details: at 1 µM
[20] = target: T7, Serine/threonine-protein kinase Nek9 (Homo sapiens) (UniProt Q8TD19); details: at 0.1 µM;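 note: reported value is the mean percent inhibition of NEK9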
T7 sequence (whole entry): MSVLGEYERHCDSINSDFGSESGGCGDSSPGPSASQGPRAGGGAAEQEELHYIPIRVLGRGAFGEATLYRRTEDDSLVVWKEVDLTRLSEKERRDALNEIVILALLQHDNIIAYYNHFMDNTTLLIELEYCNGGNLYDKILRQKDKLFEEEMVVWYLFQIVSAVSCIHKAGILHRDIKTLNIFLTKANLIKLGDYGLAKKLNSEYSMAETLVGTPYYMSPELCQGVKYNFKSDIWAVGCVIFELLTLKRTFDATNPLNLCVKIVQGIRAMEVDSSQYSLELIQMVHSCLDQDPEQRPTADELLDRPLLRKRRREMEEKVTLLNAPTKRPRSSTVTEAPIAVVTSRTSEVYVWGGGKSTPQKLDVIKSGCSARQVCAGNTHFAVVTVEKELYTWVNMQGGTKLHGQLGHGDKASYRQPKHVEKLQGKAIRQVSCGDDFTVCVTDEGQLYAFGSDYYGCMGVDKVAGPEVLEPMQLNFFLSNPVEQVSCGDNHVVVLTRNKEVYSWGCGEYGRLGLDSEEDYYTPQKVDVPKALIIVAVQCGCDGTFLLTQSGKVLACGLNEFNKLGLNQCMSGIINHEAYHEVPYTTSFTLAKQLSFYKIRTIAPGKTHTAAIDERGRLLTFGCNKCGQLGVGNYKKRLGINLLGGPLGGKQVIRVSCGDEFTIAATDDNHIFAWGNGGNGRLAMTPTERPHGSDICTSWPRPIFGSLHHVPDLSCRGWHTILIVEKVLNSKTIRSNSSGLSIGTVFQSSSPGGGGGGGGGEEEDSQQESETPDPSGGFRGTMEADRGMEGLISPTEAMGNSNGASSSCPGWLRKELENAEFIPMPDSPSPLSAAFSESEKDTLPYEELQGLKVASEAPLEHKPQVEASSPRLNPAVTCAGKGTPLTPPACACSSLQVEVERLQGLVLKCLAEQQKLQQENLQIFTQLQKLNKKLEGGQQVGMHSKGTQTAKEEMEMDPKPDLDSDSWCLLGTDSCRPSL

Serine/threonine-protein kinase Nek7 (Homo sapiens), sequence (Q8TDX7 whole entry, looked up): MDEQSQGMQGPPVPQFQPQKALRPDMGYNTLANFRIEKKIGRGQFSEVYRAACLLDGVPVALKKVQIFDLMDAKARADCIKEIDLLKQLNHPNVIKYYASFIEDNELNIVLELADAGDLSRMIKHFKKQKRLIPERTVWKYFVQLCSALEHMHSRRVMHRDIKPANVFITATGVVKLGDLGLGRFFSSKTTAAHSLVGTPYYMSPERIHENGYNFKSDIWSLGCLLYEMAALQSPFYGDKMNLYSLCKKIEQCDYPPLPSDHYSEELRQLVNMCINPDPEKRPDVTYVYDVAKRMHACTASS
Serine/threonine-protein kinase Nek6 (Homo sapiens), sequence (Q9HC98 whole entry): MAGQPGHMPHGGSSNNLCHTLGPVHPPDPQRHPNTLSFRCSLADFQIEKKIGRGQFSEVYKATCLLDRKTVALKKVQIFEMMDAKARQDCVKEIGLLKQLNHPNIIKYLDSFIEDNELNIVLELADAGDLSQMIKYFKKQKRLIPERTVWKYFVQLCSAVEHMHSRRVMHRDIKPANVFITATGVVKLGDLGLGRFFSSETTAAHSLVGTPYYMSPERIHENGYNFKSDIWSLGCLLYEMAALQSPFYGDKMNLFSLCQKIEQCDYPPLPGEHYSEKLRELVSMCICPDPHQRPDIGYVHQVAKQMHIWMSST
Casein kinase II subunit alpha (Homo sapiens), sequence (P68400 whole entry, looked up): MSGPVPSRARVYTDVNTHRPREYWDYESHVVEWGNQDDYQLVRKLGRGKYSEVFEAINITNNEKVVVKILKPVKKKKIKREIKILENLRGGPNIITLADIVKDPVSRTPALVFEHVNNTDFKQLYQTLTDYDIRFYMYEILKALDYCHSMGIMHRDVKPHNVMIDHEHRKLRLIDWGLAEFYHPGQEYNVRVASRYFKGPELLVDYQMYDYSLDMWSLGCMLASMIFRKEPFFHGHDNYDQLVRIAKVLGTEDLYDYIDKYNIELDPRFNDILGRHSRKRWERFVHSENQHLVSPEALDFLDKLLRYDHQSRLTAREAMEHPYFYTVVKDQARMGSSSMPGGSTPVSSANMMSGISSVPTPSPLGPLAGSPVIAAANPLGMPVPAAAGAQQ
Sphingosine kinase 1 (Homo sapiens), sequence (Q9NYA1 whole entry): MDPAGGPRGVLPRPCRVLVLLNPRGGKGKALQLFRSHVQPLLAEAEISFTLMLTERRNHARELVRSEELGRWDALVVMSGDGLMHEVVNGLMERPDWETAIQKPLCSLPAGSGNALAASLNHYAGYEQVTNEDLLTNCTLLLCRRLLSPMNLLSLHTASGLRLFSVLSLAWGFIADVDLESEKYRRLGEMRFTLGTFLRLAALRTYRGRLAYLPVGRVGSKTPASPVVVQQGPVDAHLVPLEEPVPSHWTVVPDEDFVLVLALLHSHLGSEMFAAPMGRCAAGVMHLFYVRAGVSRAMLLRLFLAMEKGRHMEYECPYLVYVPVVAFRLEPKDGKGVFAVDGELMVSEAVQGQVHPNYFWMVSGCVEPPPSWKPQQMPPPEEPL

For `COc1c(C(N)=O)cc(-c2ccc(Cl)cc2)cc1-c1ccc(S(N)(=O)=O)cc1`, the inhibition [1] was 0.21%, the inhibition [2] was -0.78% and the inhibition [3] was 0.28%. It also gave an inhibition [4] of 1.48%, an inhibition [5] of 3.63% and an inhibition [6] of 2.15%. The inhibition [7] was 1.32%, the inhibition [8] was 6.58% and the inhibition [9] was 4.61%. It also gave an inhibition [10] of 8.74%, an inhibition [11] of 5.47% and an inhibition [12] of 2.17%. It also gave an inhibition [13] of 4.16%, an inhibition [14] of 6.76% and an inhibition [15] of 5.43%. For the same compound, the inhibition [16] was 0.6%, the inhibition [17] was 1.71% and the inhibition [18] was 4.31%. The inhibition [19] was 10.4% and the inhibition [20] was 4.85%.

Source: ChEMBL document CHEMBL1961873, “Compounds: GSK PKIS; Assays: Nanosyn kinase panel” (2012)
